Records with an inconclusive call do not appear. Entries that show only a call come without a potency. Activity calls are given as the source filed them. The call rests on the fitted dose curve.
Assay: qHTS assay to identify small molecule agonists of the AP-1 signaling pathway - cell viability counter screen (AID 1159525); further: nearly all actives have a fitted effect of over 55% in size
Conditions: ME-180 (cervical carcinoma) AP-1-bla cells viability, ATP luminescence, 5 h; series mostly up to 76.8 µM
Description: National Center for Advancing Translational Sciences [NCATS]
NIH Chemical Genomics Center [NCGC]
U.S. Environmental Protection Agency [EPA]
National Institutes of Environmental Health Sciences [NIEHS]
National Toxicology Program [NTP]
U.S. Food and Drug Administration [FDA]
Activator protein-1 (AP-1), a transcription factor, plays an important role in tumor genesis by regulating genes involved in cell proliferation, differentiation, apoptosis, and angiogenesis. AP-1 activity is induced by a complex network of signaling pathways that involves extracellular signals, such as growth factors. The AP-1 protein complex formed from c-Fos and c-Jun binding to the AP-1 response element results in transcriptional activation of genes containing such elements within their promoter.
Low molecular weight molecules have been discovered and developed to modulate various components of these signaling pathways, for example, MAP kinase inhibitors. However, many points of pathway modulation remain untested due to the lack of chemical probes making this signaling locus of general interest.
Using a beta-lactamase reporter-gene under control of the AP-1 response element, a cell-based assay [CellSensor(TM) AP-1-bla ME-180 developed by Invitrogen Corp.] was used to measure EGF-induced signaling. The Tox21 10K library compounds were measured for their ability to positively modulate the action of EC50 EGF on reporter gene activity. Compounds were screened in a 15-pt titration series in 1536-well format. The cytotoxicity of the Tox21 compound library against this cell line was tested in parallel by measuring the intra cellular ATP content in the same wells.
Tox21 Assay Protocol Summary:
2500 cells/5uL in Opti-MEM medium containing 0.5% dialyzed FBS, 0.1 mM NEAA, 1 mM sodium pyruvate and 10 mM HEPES was dispensed into 1536-well black wall/clear bottom plates using a Multidrop dispenser and cells were cultured at 37 degrees Celsius overnight. Next day 23 nL of compounds dissolved in DMSO, positive controls or DMSO were delivered to each well using a pin tool. The plates were incubated at 37 degrees Celsius for 5 hours. 1 uL of LiveBLAzerTM B/G FRET substrate (Solution A+B+C+D) was added to each well using a Flying Reagent Dispenser. After incubated at room temperature for 2.5 hours the plates were measured on an EnVision plate reader at Excitation 405nm, Emission1=460nm and Emission 2=530nm. The %Activity was determined from the ratio of 460nm/530nm.
After the plates were read for Beta-Lactamase assay on Envision; 3 ul Cell Titer Glo (Promega) was added to measure the cytotoxicity and the plates were then incubated at RT in dark for 30 min. The luminescence was read on ViewLux (Perkin Elmer, Shelton, CT) using 6 sec exposure. ViewLux data was expressed as relative luminescence units.
For primary data analysis, raw plate reads for each titration point were first normalized relative to […] EGF control (100%) and DMSO only wells (basal, 0%).
For primary data analysis for viability assay, raw plate reads for each titration point were first normalized Tetra n-octyl ammonium bromide control (-100%) and DMSO (control, 100%).

For O=C(O)C(F)(F)C(F)(F)C(F)(F)C(F)(F)C(F)(F)C(F)(F)F, which Potency is on record?
Its Potency is “inactive”.

For CCOC(=O)C(SP(=S)(OC)OC)c1ccccc1 (stereo not given), which Potency is on record?
Its Potency is “inactive”.

With O=[N+]([O-])CCO as the molecule, how does the Potency read?
The Potency was “inactive”.

With COC(=O)c1ccc(CBr)cc1 as the molecule, how does the Potency read?
The Potency was “inactive”.

Which Potency does the source give for C#CC(C)(C)O here?
The Potency was “inactive”.

For N#CC(Br)(Br)C(N)=O, which Potency is on record?
Its Potency is “inactive”.

For BrCCc1ccccc1, which Potency is on record?
The Potency was “inactive”.

For CC(C)(N)Cc1ccccc1Cl, which Potency is on record?
The Potency was “inactive”.

For OP(O)c1ccccc1, which Potency is on record?
Its Potency is “inactive”.

Which Potency does the source give for CS(=O)(=O)Cl here?
The Potency was “inactive”.

With CCOC(=O)CC(SP(=S)(OC)OC)C(=O)OCC (stereo not given) as the molecule, how does the Potency read?
Its Potency is “inactive”.

With CCC(C(N)=O)N1CCCC1=O (stereo not given) as the molecule, how does the Potency read?
The Potency was “inactive”.

For O=C(O)CBr, which Potency is on record?
Its Potency is “inactive”.

With O=C1CCCCC1Cl (stereo not given) as the molecule, how does the Potency read?
The Potency was “inactive”.

With CCOC(=O)C(Cl)Cc1cc(-n2nc(C)n(C(F)F)c2=O)c(F)cc1Cl (stereo not given) as the molecule, how does the Potency read?
The Potency was “inactive”.

With CCCCS(=O)(=O)Cl as the molecule, how does the Potency read?
Its Potency is “inactive”.

With CC[C@H](O)C(C[C@H](C)N(C)C)(c1ccccc1)c1ccccc1 as the molecule, how does the Potency read?
The Potency was “inactive”.

Which Potency does the source give for CC[C@@H](CO)NC(=O)[C@@H]1C=C2c3cccc4c3c(cn4C)C[C@H]2N(C)C1 here?
Its Potency is “inactive”.

Which Potency does the source give for O=P(O)(O)c1ccccc1 here?
The Potency was “inactive”.

For CCOC(=O)CCl, which Potency is on record?
Its Potency is “inactive”.

With COc1ccc(CN2CCNCC2)c(OC)c1OC as the molecule, how does the Potency read?
Its Potency is “inactive”.

With O=CCCl as the molecule, how does the Potency read?
Its Potency is “inactive”.

With COP(=O)(O)OC as the molecule, how does the Potency read?
Its Potency is “inactive”.

Which Potency does the source give for Cc1ccc(-c2nc3ccc(C)cn3c2CC(=O)N(C)C)cc1 here?
The Potency was “inactive”.

Which Potency does the source give for ClCOCCl here?
The Potency was “inactive”.

For CCN(CC)CCOC(=O)C(O)(c1ccccc1)c1ccccc1, which Potency is on record?
The Potency was “inactive”.

For CN(C)CCc1c[nH]c2cccc(OP(=O)(O)O)c12, which Potency is on record?
Its Potency is “inactive”.

For CCCC(C)(COC(N)=O)COC(N)=O, which Potency is on record?
The Potency was “inactive”.

Which Potency does the source give for CCN(CCO)CCn1c(Cc2ccccc2)nc2c1c(=O)n(C)c(=O)n2C here?
The Potency was “inactive”.

With O=C(O)c1c(Cl)ccc2cc(Cl)cnc12 as the molecule, how does the Potency read?
Its Potency is “inactive”.

With NNCc1ccccc1 as the molecule, how does the Potency read?
Its Potency is “inactive”.

For CC(C)(C)C(=O)C(Cl)Cl, which Potency is on record?
The Potency was “inactive”.

Which Potency does the source give for CCC1(c2cccc(O)c2)CCCCN(C)C1 (stereo not given) here?
Its Potency is “inactive”.

With CCCCCCCC(=O)Cl as the molecule, how does the Potency read?
The Potency was “inactive”.

With NC1(c2ccccc2)CCCCC1 as the molecule, how does the Potency read?
The Potency was “inactive”.

For CCC(CC)(CNC(=O)CCCO)c1cccc(OC)c1, which Potency is on record?
The Potency was “inactive”.

Which Potency does the source give for BrCC1CO1 (stereo not given) here?
Its Potency is “inactive”.

With CC(C)[C@]12CC(=O)[C@H](C)[C@H]1C2 as the molecule, how does the Potency read?
The Potency was “inactive”.

Which Potency does the source give for C=CC(=O)OCCN(C)C here?
Its Potency is “inactive”.

With Oc1ccc(Cc2ccc(O)cc2)cc1 as the molecule, how does the Potency read?
Its Potency is “inactive”.
